The full list was thinned out, with the strongest signals kept by preference.
Experiments:
Assay in all cases: glycan array binding signal (z-score within array); higher = stronger binding
Settings in all cases: glycan notation: IUPAC condensed, linker removed
[1] = biological target: Fuc(a1-2)Gal(b1-3)GlcNAc6S
Procedure, shortened: (§1)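 Glycan array binding is given as a within-array Z-score, which can be read as non-binding when negative. The arrays, 3228 of them, came from the Consortium for Functional Glycomics database and were retained only where the protein sequence was available. Z-scores were averaged across arrays of the same protein sequence at different concentrations or buffers and across linkers.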

[2] = biological target: Fuc(a1-2)Gal(b1-3)[Fuc(a1-4)]GlcNAc
Procedure, shortened: as §1

[3] = biological target: Fuc(a1-2)Gal(b1-3)[Fuc(a1-4)]GlcNAc(b1-2)Man(a1-3)[Fuc(a1-2)Gal(b1-3)[Fuc(a1-4)]GlcNAc(b1-2)Man(a1-6)]Man(b1-4)GlcNAc(b1-4)[Fuc(a1-6)]GlcNAc(b1-4)[Fuc(a1-6)]GlcNAc
Procedure, shortened: as §1

[4] = biological target: Fuc(a1-2)Gal(b1-3)[Fuc(a1-4)]GlcNAc(b1-3)[Fuc(a1-3)[Gal(b1-4)]GlcNAc(b1-6)]Gal(b1-4)Glc
Procedure, shortened: as §1

[5] = biological target: Fuc(a1-2)Gal(b1-4)GlcNAc6S
Procedure, shortened: as §1

[6] = biological target: Fuc(a1-2)[GalNAc(a1-3)]Gal(b1-3)GlcNAc(b1-2)Man(a1-3)[Fuc(a1-2)[GalNAc(a1-3)]Gal(b1-3)GlcNAc(b1-2)Man(a1-6)]Man(b1-4)GlcNAc(b1-4)[Fuc(a1-6)]GlcNAc
Procedure, shortened: as §1

[7] = biological target: Fuc(a1-3)[Gal(b1-4)]Glc6S
Procedure, shortened: as §1

[8] = biological target: Fuc(a1-3)[Gal(b1-4)]GlcNAc(b1-3)Gal(b1-4)[Fuc(a1-3)]GlcNAc(b1-3)Gal(b1-4)[Fuc(a1-3)]GlcNAc
Procedure, shortened: as §1

[9] = biological target: Fuc(a1-3)[GalNAc(b1-4)]GlcNAc
Procedure, shortened: as §1

[10] = biological target: Gal(a1-3)Gal(b1-4)GlcNAc(b1-6)GalNAc
Procedure, shortened: as §1

[11] = biological target: Gal(a1-4)Gal(b1-4)GlcNAc(b1-3)Gal(b1-4)Glc
Procedure, shortened: as §1

[12] = biological target: Gal(b1-3)GalNAc(b1-3)Gal(a1-4)Gal(b1-4)Glc
Procedure, shortened: as §1

[13] = biological target: Gal(b1-3)GlcNAc(b1-2)Man(a1-3)[GlcNAc(b1-4)][Gal(b1-3)GlcNAc(b1-2)Man(a1-6)]Man(b1-4)GlcNAc(b1-4)GlcNAc
Procedure, shortened: as §1

[14] = biological target: Gal(b1-3)GlcNAc(b1-3)Gal(b1-4)GlcNAc
Procedure, shortened: as §1

[15] = biological target: Gal(b1-3)GlcNAc(b1-3)Gal(b1-4)GlcNAc(b1-2)Man(a1-3)[Gal(b1-3)GlcNAc(b1-3)Gal(b1-4)GlcNAc(b1-2)Man(a1-6)]Man(b1-4)GlcNAc(b1-4)GlcNAc
Procedure, shortened: as §1

Gal(b1-3)GlcNAc6S = biological target: Gal(b1-3)GlcNAc6S
Procedure, shortened: as §1

[16] = biological target: Gal(b1-4)GlcNAc(b1-2)Man(a1-6)Man(b1-4)GlcNAc(b1-4)GlcNAc
Procedure, shortened: as §1

[17] = biological target: Gal(b1-4)GlcNAc(b1-2)Man(a1-6)[Man(a1-3)]Man(b1-4)GlcNAc(b1-4)GlcNAc
Procedure, shortened: as §1

[18] = biological target: Gal(b1-4)GlcNAc(b1-3)Gal(b1-4)GlcNAc(b1-2)[Gal(b1-4)GlcNAc(b1-3)Gal(b1-4)GlcNAc(b1-6)]Man(a1-6)[Gal(b1-4)GlcNAc(b1-3)Gal(b1-4)GlcNAc(b1-2)Man(a1-3)]Man(b1-4)GlcNAc(b1-4)[Fuc(a1-6)]GlcNAc
Procedure, shortened: as §1

[19] = biological target: Gal(b1-4)GlcNAc(b1-3)Gal(b1-4)GlcNAc(b1-3)Gal(b1-4)GlcNAc(b1-2)Man(a1-3)[Gal(b1-4)GlcNAc(b1-3)Gal(b1-4)GlcNAc(b1-3)Gal(b1-4)GlcNAc(b1-2)Man(a1-6)]Man(b1-4)GlcNAc(b1-4)GlcNAc
Procedure, shortened: as §1

[20] = biological target: Gal(b1-4)GlcNAc(b1-3)Gal(b1-4)GlcNAc(b1-3)Gal(b1-4)GlcNAc(b1-3)Gal(b1-4)GlcNAc(b1-2)Man(a1-3)[Gal(b1-4)GlcNAc(b1-3)Gal(b1-4)GlcNAc(b1-3)Gal(b1-4)GlcNAc(b1-3)Gal(b1-4)GlcNAc(b1-2)Man(a1-6)]Man(b1-4)GlcNAc(b1-4)[Fuc(a1-6)]GlcNAc
Procedure, shortened: as §1

[21] = biological target: Gal(b1-4)GlcNAc(b1-3)Gal(b1-4)GlcNAc(b1-3)Gal(b1-4)GlcNAc(b1-3)Gal(b1-4)GlcNAc(b1-2)[Gal(b1-4)GlcNAc(b1-3)Gal(b1-4)GlcNAc(b1-3)Gal(b1-4)GlcNAc(b1-3)Gal(b1-4)GlcNAc(b1-6)]Man(a1-6)[Gal(b1-4)GlcNAc(b1-3)Gal(b1-4)GlcNAc(b1-3)Gal(b1-4)GlcNAc(b1-3)Gal(b1-4)GlcNAc(b1-2)Man(a1-3)]Man(b1-4)GlcNAc(b1-4)[Fuc(a1-6)]GlcNAc
Procedure, shortened: as §1

[22] = biological target: Gal(b1-4)GlcNAc(b1-3)Gal(b1-4)GlcNAc(b1-3)Gal(b1-4)GlcNAc(b1-3)Gal(b1-4)GlcNAc(b1-3)Gal(b1-4)GlcNAc(b1-2)Man(a1-3)[Gal(b1-4)GlcNAc(b1-3)Gal(b1-4)GlcNAc(b1-3)Gal(b1-4)GlcNAc(b1-3)Gal(b1-4)GlcNAc(b1-3)Gal(b1-4)GlcNAc(b1-2)Man(a1-6)]Man(b1-4)GlcNAc(b1-4)GlcNAc
Procedure, shortened: as §1

Gal6S(b1-4)Glc = biological target: Gal6S(b1-4)Glc
Procedure, shortened: as §1

Gal6S(b1-4)GlcNAc = biological target: Gal6S(b1-4)GlcNAc
Procedure, shortened: as §1

GalNAc(a1-3)Gal = biological target: GalNAc(a1-3)Gal
Procedure, shortened: as §1

GalNAc(a1-3)GalNAc = biological target: GalNAc(a1-3)GalNAc
Procedure, shortened: as §1

[23] = biological target: GalNAc(b1-3)Gal(a1-4)Gal(b1-4)GlcNAc(b1-3)Gal(b1-4)Glc
Procedure, shortened: as §1

GalNAc(b1-6)GalNAc = biological target: GalNAc(b1-6)GalNAc
Procedure, shortened: as §1

[24] = biological target: GlcNAc(a1-4)Gal(b1-4)GlcNAc(b1-3)Gal(b1-4)GlcNAc
Procedure, shortened: as §1

[25] = biological target: GlcNAc(a1-4)Gal(b1-4)GlcNAc(b1-3)Gal(b1-4)[Fuc(a1-3)]GlcNAc(b1-3)Gal(b1-4)[Fuc(a1-3)]GlcNAc
Procedure, shortened: as §1

[26] = biological target: GlcNAc(b1-2)[GlcNAc(b1-4)]Man(a1-3)[GlcNAc(b1-4)][GlcNAc(b1-2)[GlcNAc(b1-6)]Man(a1-6)]Man(b1-4)GlcNAc(b1-4)GlcNAc
Procedure, shortened: as §1

[27] = biological target: GlcNAc(b1-3)Gal(b1-4)GlcNAc(b1-3)Gal(b1-4)GlcNAc(b1-2)Man(a1-3)[GlcNAc(b1-3)Gal(b1-4)GlcNAc(b1-3)Gal(b1-4)GlcNAc(b1-2)Man(a1-6)]Man(b1-4)GlcNAc(b1-4)[Fuc(a1-6)]GlcNAc
Procedure, shortened: as §1

[28] = biological target: Man(a1-3)[Man(a1-6)]Man(a1-6)[Man(a1-3)]Man
Procedure, shortened: as §1

[29] = biological target: Neu5Ac(a2-3)Gal(b1-3)GalNAc6S
Procedure, shortened: as §1

[30] = biological target: Neu5Ac(a2-3)Gal(b1-3)[Neu5Ac(a2-6)]GlcNAc(b1-3)[Fuc(a1-3)[Gal(b1-4)]GlcNAc(b1-6)]Gal(b1-4)Glc
Procedure, shortened: as §1

[31] = biological target: Neu5Ac(a2-3)Gal(b1-4)GlcNAc(b1-2)[Neu5Ac(a2-3)Gal(b1-4)GlcNAc(b1-4)]Man(a1-3)[GlcNAc(b1-4)][Neu5Ac(a2-3)Gal(b1-4)GlcNAc(b1-4)Man(a1-6)]Man(b1-4)GlcNAc(b1-4)GlcNAc
Procedure, shortened: as §1

[32] = biological target: Neu5Ac(a2-3)Gal(b1-4)[Fuc(a1-3)]GlcNAc(b1-2)Man
Procedure, shortened: as §1

[33] = biological target: Neu5Ac(a2-6)Gal(b1-4)GlcNAc(b1-2)Man(a1-3)[Man(a1-6)]Man(b1-4)GlcNAc(b1-4)GlcNAc
Procedure, shortened: as §1

[34] = biological target: Neu5Ac(a2-6)Gal(b1-4)GlcNAc(b1-2)[Neu5Ac(a2-6)Gal(b1-4)GlcNAc(b1-4)]Man(a1-3)[GlcNAc(b1-4)][Neu5Ac(a2-6)Gal(b1-4)GlcNAc(b1-4)Man(a1-6)]Man(b1-4)GlcNAc(b1-4)GlcNAc
Procedure, shortened: as §1

[35] = biological target: Neu5Ac(a2-6)Gal(b1-4)GlcNAc(b1-6)[Gal(b1-3)]GalNAc
Procedure, shortened: as §1

[36] = biological target: Neu5Ac(a2-6)GalNAc(b1-4)GlcNAc
Procedure, shortened: as §1

[37] = biological target: Neu5Ac(a2-8)Neu5Ac(a2-8)Neu5Ac(a2-3)Gal(b1-4)Glc
Procedure, shortened: as §1

Neu5Gc(a2-6)GalNAc = biological target: Neu5Gc(a2-6)GalNAc
Procedure, shortened: as §1

B1: OS9-MRH (Homo sapiens), Q13438 (protein)
chain: IPELLSPMRDAPCLLKTKDWWTYEFCYGRHIQQYHMEDSEIKGEVLYLGYYQSAFDWDDETAKASKQHRLKRYHSQTYGNGSKCDLNGRPREAEVRFLCDEGAGISGDYIDRVDEPLSCSYVLTIRTPRLCPHPLLRPPPSAAPQAI
glycan array binding signal (z-score) [1]: 3.15 | glycan array binding signal (z-score) [2]: -1.22 | glycan array binding signal (z-score) [3]: 0.415 | glycan array binding signal (z-score) [4]: 0.3 | glycan array binding signal (z-score) [5]: 2.76 | glycan array binding signal (z-score) [6]: 0.172 | glycan array binding signal (z-score) [7]: -1.74 | glycan array binding signal (z-score) [8]: 2.81 | glycan array binding signal (z-score) [9]: -0.024 | glycan array binding signal (z-score) [10]: 0.493 | glycan array binding signal (z-score) [11]: -0.569 | glycan array binding signal (z-score) [12]: 2.47 | glycan array binding signal (z-score) [13]: 2.02 | glycan array binding signal (z-score) [14]: -0.137 | glycan array binding signal (z-score) [15]: 2.4 | glycan array binding signal (z-score) (Gal(b1-3)GlcNAc6S): -0.326 | glycan array binding signal (z-score) [16]: 2.22 | glycan array binding signal (z-score) [17]: 1.24 | glycan array binding signal (z-score) [18]: 2.17 | glycan array binding signal (z-score) [19]: 0.47 | glycan array binding signal (z-score) [20]: -0.755 | glycan array binding signal (z-score) [21]: 1.51 | glycan array binding signal (z-score) [22]: 2.42 | glycan array binding signal (z-score) (Gal6S(b1-4)Glc): -0.643 | glycan array binding signal (z-score) (Gal6S(b1-4)GlcNAc): -0.312 | glycan array binding signal (z-score) (GalNAc(a1-3)Gal): 2.81 | glycan array binding signal (z-score) (GalNAc(a1-3)GalNAc): 3.57 | glycan array binding signal (z-score) [23]: -1.33 | glycan array binding signal (z-score) (GalNAc(b1-6)GalNAc): 1.14 | glycan array binding signal (z-score) [24]: -0.159 | glycan array binding signal (z-score) [25]: 1.12 | glycan array binding signal (z-score) [26]: -1.46 | glycan array binding signal (z-score) [27]: 0.656 | glycan array binding signal (z-score) [28]: 0.835 | glycan array binding signal (z-score) [29]: 0.458 | glycan array binding signal (z-score) [30]: -0.321 | glycan array binding signal (z-score) [31]: 0.322 | glycan array binding signal (z-score) [32]: -0.503 | glycan array binding signal (z-score) [33]: -0.807 | glycan array binding signal (z-score) [34]: -0.99 | glycan array binding signal (z-score) [35]: -0.081 | glycan array binding signal (z-score) [36]: 5.26 | glycan array binding signal (z-score) [37]: 0.1 | glycan array binding signal (z-score) (Neu5Gc(a2-6)GalNAc): 1.14
